Assay results from PubChem BioAssay AID1209 (Sanford-Burnham Center for Chemical Genomics, 2008).
In all, about 190,000 compounds went through this assay and about 810 (0.43%) were called active. Cut-off read from the data, not from the text of the source: active = inhibition above about 50%; inactive = the rest. What follows is part of a selection rich in actives, with near analogues and random picks from the rest.

molecular target: Mannose-6-phosphate isomerase (Homo sapiens) (UniProt P34949); assay: inhibitors of human PMI, primary screen, biochemical, fluorescence intensity, coupled assay (AID 1209); settings: purified PMI enzyme, at 20 µM, stronger effect = higher value;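 note: plate controls were DMSO vehicle for no effect and wells lacking substrate for full effect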
Sequence (P34949 whole entry, looked up): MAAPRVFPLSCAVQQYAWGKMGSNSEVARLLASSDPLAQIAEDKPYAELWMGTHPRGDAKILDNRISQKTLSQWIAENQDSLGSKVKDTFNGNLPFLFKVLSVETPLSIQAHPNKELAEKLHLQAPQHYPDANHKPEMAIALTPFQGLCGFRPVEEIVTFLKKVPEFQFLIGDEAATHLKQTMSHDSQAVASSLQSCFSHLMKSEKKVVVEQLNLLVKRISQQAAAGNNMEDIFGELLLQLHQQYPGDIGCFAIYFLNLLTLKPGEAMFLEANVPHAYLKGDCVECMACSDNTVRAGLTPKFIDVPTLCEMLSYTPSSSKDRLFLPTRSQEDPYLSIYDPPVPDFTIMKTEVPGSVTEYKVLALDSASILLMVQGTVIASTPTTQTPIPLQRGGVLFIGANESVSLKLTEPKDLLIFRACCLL

SMILES	inhibition
Clc1ccccc1-c1nn2c(COc3ccccc3)nnc2s1	9.4% (inactive)
O=C(/C=C/c1ccc(Cl)cc1)NC(=S)Nc1ccc(CN2CCOCC2)cc1	20.8% (inactive)
COc1ccc(C(O)Cc2nc3ccccc3n2C)cc1OC (stereo not drawn)	-8.6% (inactive)
CC(=O)Nc1ccc(NC(=S)Nc2ccc(F)cc2)cc1	3.2% (inactive)
O=C(NCc1ccncc1)Nc1cc(Cl)ccc1Cl	8.5% (inactive)
Nc1cc2nn(-c3ccccc3)nc2cc1Cl	69.4% (active)
CCCC[n+]1c(C)sc2cc(OC)ccc21	16.5% (inactive)
COc1ccc(OC)c2c(C)cc(NCCN3CCOCC3)nc12	11.7% (inactive)
CC1=C(C)C(=O)C(CCCCC#CCCCC#CCO)=C(C)C1=O	-13.9% (inactive)
CCCCN=C1C([N+](=O)[O-])=CC=C2C1=NC1(CCCCC1)N2O	31.3% (inactive)
CCOC(=O)C(C)n1cnc2c(nnn2-c2cccc(Cl)c2)c1=O (stereo not drawn)	-9.6% (inactive)
CCOC(=O)N1CCN(CCC(=O)c2ccc(Cl)cc2)CC1	57.4% (active)
CN(C)C(=O)COc1ccc(Br)cc1	8.1% (inactive)
N#Cc1ccc(NC(=S)NC(=O)CCc2ccc(S(=O)(=O)N3CCOCC3)cc2)cc1	8.9% (inactive)
NC(=S)N/N=C/c1cc([N+](=O)[O-])ccc1Cl	-2.2% (inactive)
N#Cc1c2ccc(OCC(N)=O)cc2n2ccccc12	65.3% (active)
CCOC(=O)C1CCN(C(=O)c2c(-c3c(Cl)cccc3Cl)noc2C)CC1	9.4% (inactive)
COc1ccccc1-c1nnc(SCC(=O)O)n1-c1ccccc1	0.5% (inactive)
c1ccc(-c2nnc(CSc3nncs3)o2)cc1	16.2% (inactive)
CO[C@H]1C=CO[C@@]2(C)Oc3c(C)c(O)c4c(O)c(c(C=NN5CCN(C6CCCC6)CC5)c(O)c4c3C2=O)NC(=O)C(C)=CC=C[C@H](C)[C@H](O)[C@@H](C)[C@@H](O)[C@@H](C)[C@H](OC(C)=O)[C@@H]1C	50.8% (active)
CCOc1ccc(OCC(=O)OCn2c(SC)nnc(C)c2=O)cc1	15.9% (inactive)
O=C(O)c1ccc(/C=C/c2nc3sc4c(c3c(=O)[nH]2)CCC4)cc1	-3.7% (inactive)
COc1ccc(/C=C(\CC(=O)O)c2nc3ccccc3o2)cc1	-27.3% (inactive)
CCOC(=O)c1ccccc1N/C=C1\CCCCC1=O	-4.9% (inactive)
Cc1ccc(C)c(NC2=CC(=O)CC(C)(C)C2)c1C#N	-12% (inactive)
CN(C)C=Nc1nonc1N	-5.6% (inactive)

SMILES	inhibition
C=CCn1c(SCc2c(F)cccc2Cl)nnc1-c1ccco1	-6.5% (inactive)
CCCC(=O)n1nc(-c2cccnc2)nc1NCc1ccccc1	3.3% (inactive)
CC1=NC(C)(C)Cc2ccccc21	7.7% (inactive)
Clc1nssc1=Nc1ccc(Br)cc1	81.6% (active)
Cc1nc(SC(C(=O)c2ccccc2)c2ccccc2)n[nH]1 (stereo not drawn)	2% (inactive)
CC(NS(=O)(=O)c1ccccc1)C(c1cccs1)N1CCN(C)CC1 (stereo not drawn)	1.7% (inactive)
CN(C)CCCNS(=O)(=O)c1ccc(Cl)s1	0% (inactive)
CC(C)C(NC(=O)c1ccco1)C(=O)NCC(c1ccco1)N(C)C (stereo not drawn)	-3.6% (inactive)
Cc1ccc(S(=O)(=O)Nc2cnc3ccccc3c2)cc1	3.8% (inactive)
c1ccc2c(-c3nn[nH]n3)cccc2c1	-8.6% (inactive)
CC(=O)c1c(C)[nH]c(C(=O)OCC(=O)Nc2cc(Cl)ccc2[N+](=O)[O-])c1C	9.3% (inactive)
Cc1ccc2nc(SCC(=O)N3CCOCC3)[nH]c2c1	-2.9% (inactive)
O=C(O)C1Sc2[nH]c(=O)sc2C2c3ccc(O)cc3OC(=O)C12 (stereo not drawn)	24.3% (inactive)
O=C(CSc1nccc(=O)[nH]1)Nc1ccc(F)c(Cl)c1	1.7% (inactive)
CCOC(=O)c1nnc(-c2ccccc2)nc1Oc1ccc(Cl)cc1	2.2% (inactive)
O=C(O)c1cccnc1SC1CC(=O)N(CCc2ccccc2)C1=O (stereo not drawn)	3.4% (inactive)
Nc1cnc(Br)cc1Br	-8.6% (inactive)
Oc1c(C(c2ccccc2Cl)N2CCCC2)ccc2cccnc12 (stereo not drawn)	32.1% (inactive)
CCNc1nc2[nH]c(=O)c3c(c2s1)OC(N)=C(C#N)C3c1ccc(C)cc1 (stereo not drawn)	54.6% (active)
O=C(CCNC(=O)c1ccccc1Cl)Nc1ccc(Br)c(C(F)(F)F)c1	15% (inactive)
CN1CCN(C(=O)c2cc(-c3ccco3)on2)CC1	-0.9% (inactive)
CC(C)(C)C1=CC(=Nc2ccccc2N)C=C(C(C)(C)C)C1=O	-7.3% (inactive)
Cc1oc2c(c1C(=O)c1ccccc1)C(=O)C(=O)c1ccccc1-2	73.6% (active)
CC1=NOC(=O)/C1=C/c1ccc(-c2ccc(Cl)cc2)o1	21.9% (inactive)
CN=c1scc(C)n1/N=C/c1ccc(O)cc1O	-4% (inactive)
CC1CCc2c(nc3ncnn3c2N2CCN(c3ccccc3)CC2)C1 (stereo not drawn)	-7.9% (inactive)

SMILES	inhibition
CCn1c(SCC(=O)N2CCN(c3ccc(F)cc3)CC2)nnc1-c1ccncc1	8.1% (inactive)
Cc1cccc(CN2CCN(CC(=O)NCc3cccs3)C2=O)c1	-8.2% (inactive)
CCCCNc1cc(NC(C)=O)cc2cc(OC)c(OC)cc12	53.3% (active)
O=C(CCN1C(=O)C2CC=C(Cl)CC2C1=O)NC1CCCCC1 (stereo not drawn)	-7.8% (inactive)
CNC(=O)c1ccccc1F	6.4% (inactive)
NC1=NC(=O)/C(=C\c2ccc(O)c([N+](=O)[O-])c2)S1	-3.7% (inactive)
CCc1ccc(/C=C/c2c[nH]c3ccccc23)[n+](CC)c1	51.8% (active)
CSC1=C(C#N)C(c2ccc3c(c2)OCO3)C2=C(CCCC2=O)N1 (stereo not drawn)	-3% (inactive)
CCN(CC)c1ccc(NC(=O)c2ccccc2F)cc1S(=O)(=O)Nc1ccccc1OC	15.4% (inactive)
Cc1cc(C(=O)N/N=C/c2ccc(O)c([N+](=O)[O-])c2)n[nH]1	-7.3% (inactive)
CN=C1C([N+](=O)[O-])=CC=C2C1=NC1(CCCCC1)N2O	70.6% (active)
COc1cc(C(=O)O/N=C2/C=C(C)C(=O)C=C2C)cc(OC)c1OC	29.1% (inactive)
Oc1c(C(c2cccs2)N2CCN(c3ccccc3)CC2)ccc2cccnc12 (stereo not drawn)	58.8% (active)
CCOC(=O)c1sc(=S)n(-c2ccc(C)cc2)c1N	30.1% (inactive)
O=C(NCc1ccccc1)c1cnc(-c2ccccn2)nc1C(F)(F)F	-3.7% (inactive)
O=C(CNCc1ccc(F)cc1)Nc1ccccc1[N+](=O)[O-]	5% (inactive)
O=C(CC1SC(=O)N(Cc2cccc3ccccc23)C1=O)Nc1nccs1 (stereo not drawn)	9.8% (inactive)
COc1cc(C(=O)Nc2ccc(C(C)=O)cc2)c(Br)c(OC)c1OC	2.4% (inactive)
CCOc1cc(C(=S)N2CCOCC2)ccc1OC	3.4% (inactive)
COC(=O)c1ccc(OC)cc1OCC(=O)N1CCN(c2ccc(F)cc2)CC1	13.1% (inactive)
Oc1c(CN2CCOCC2)ccc2ccccc12	50.8% (active)
COc1ccccc1N1CCN(Cc2ccc(O)c3ncccc23)CC1	55.7% (active)
CCN(CC)S(=O)(=O)N1CCC(C(=O)NCCN2CCOCC2)CC1	-6.8% (inactive)
O=C(CCc1ccc(Oc2cc([N+](=O)[O-])cc([N+](=O)[O-])c2)cc1)N1CCCCCC1	5.7% (inactive)
Cc1c(Cc2ccccc2)c(=O)oc2c(CN(C)C)c(O)c(Cl)cc12	1.2% (inactive)
Cc1ccc2c(c1)/C(=N/N1C(=O)c3ccccc3C1=O)C(=O)N2	-2.2% (inactive)

SMILES	inhibition
O=C(NC1CCCCC1)c1sc(=S)n2c1[nH]c(=O)c1ccccc12	51.2% (active)
O=c1[nH]c(-c2cccnc2)nc2ccccc12	7.1% (inactive)
Cc1cc(O)cc(O[C@H]2OC(CO)[C@H](O)[C@@H](O)[C@H]2O)c1 (stereo partly drawn)	1.9% (inactive)
CCC(=O)Nc1cccc(-n2nnnc2SCC(=O)N2CCCCC2)c1	-4.2% (inactive)
Cc1cc(C(=O)N2CCCC(C(=O)c3cccc4ccccc34)C2)nc(C)n1 (stereo not drawn)	6.1% (inactive)
C[C@@H]1O[C@@H](OC[C@H]2O[C@@H](Oc3c(-c4ccc(O)c(O)c4)oc4cc(O)cc(O)c4c3=O)[C@H](O)[C@@H](O)[C@@H]2O)[C@H](O)[C@H](O)[C@H]1O	50.3% (active)
O=C(Cc1ccc(Cl)cc1)Nc1cccc(S(=O)(=O)Nc2ccccc2F)c1	23.4% (inactive)
C=CCOC(=O)C1=C(C)NC(=S)NC1/C=C/c1ccccc1 (stereo not drawn)	2.3% (inactive)
CCOCC(=O)Nc1nc2ccc(C)cc2s1	110% (active)
C(=N/n1c2ccccc2c2ccccc21)/c1ccco1	18.5% (inactive)
NC(=O)c1cc2cc(Cc3ccccc3Cl)ccc2oc1=O	-1.2% (inactive)
Cc1ccc(C2CC(=O)N3CN(Cc4ccco4)CSC3=C2C#N)cc1 (stereo not drawn)	29.7% (inactive)
CC(C)(C)c1cc(=O)n(-c2ccccc2)[nH]1	64.7% (active)
Oc1ccc(COCc2ccccc2)c2cccnc12	46.1% (inactive)
C/C(=N\NC(=O)COc1ccc(C#N)cc1)c1ccccc1OC(F)F	1% (inactive)
Cc1cc(C)n2cc(CSc3ccccn3)nc2n1	-5.1% (inactive)
COc1c(Cl)cc(Cl)cc1C(=O)Nc1ccc(NC(C)=O)cc1	7.9% (inactive)
COCCn1cc(C(=O)c2cc(Br)ccc2O)cc(C#N)c1=O	-5.8% (inactive)
S=C1NC2(CCCC2)Nc2ccccc21	-71.4% (inactive)
CCOC(=O)Cc1csc(NC(=O)NC2(C(F)(F)F)Oc3ccc(Cl)cc3O2)n1 (stereo not drawn)	51.8% (active)
CC(=O)NC1C(=O)N=C(SCC(=O)Nc2sc3c(c2C#N)CCCCCC3)NC1=O (stereo not drawn)	66.1% (active)
O=C(C1CCCN(S(=O)(=O)c2cnc[nH]2)C1)N(CCc1ccccc1)Cc1ccccc1 (stereo not drawn)	9.1% (inactive)
Oc1c(Br)cc(C2N=C(c3ccccc3Cl)NO2)cc1Br (stereo not drawn)	0.3% (inactive)
COc1cccc(-c2ccc(SCC(=O)NCCc3ccccc3)nn2)c1	1.9% (inactive)
CCOC(=O)c1c(C2COc3ccccc3O2)csc1N (stereo not drawn)	19.8% (inactive)
